Source: PubChem BioAssay AID504333 (National Center for Advancing Translational Sciences (NCATS), 2011)
The whole screen tested about 360,000 compounds, of which about 16,000 (4.4%) were called active. Not shown: some 9% with an inconclusive outcome. Calls come from the whole dose curve; as a rule, active = well fitted inhibition curve with a large enough effect; inconclusive = small, poorly fitted or top-dose-only effect; inactive = no such curve, though single readings can be large or run the other way. The list comes from a sample in which actives are over-represented; it also holds similar structures and randomly drawn compounds. Entries that show only a call come without a potency.
Note: nearly all actives have a fitted effect of over 60% in size.
Potency is the fitted concentration of half-maximal effect.

What follows are compounds tested against Bromodomain adjacent to zinc finger domain protein 2B (Homo sapiens) (UniProt Q9UIF8) (assay: qHTS Assay for Inhibitors of BAZ2B). Conditions: AlphaScreen BAZ2B-H3K14Ac peptide displacement; series mostly up to 114 µM.
Bromodomain adjacent to zinc finger domain protein 2B (Homo sapiens), sequence (Q9UIF8 whole entry, looked up, the tested form may be a part): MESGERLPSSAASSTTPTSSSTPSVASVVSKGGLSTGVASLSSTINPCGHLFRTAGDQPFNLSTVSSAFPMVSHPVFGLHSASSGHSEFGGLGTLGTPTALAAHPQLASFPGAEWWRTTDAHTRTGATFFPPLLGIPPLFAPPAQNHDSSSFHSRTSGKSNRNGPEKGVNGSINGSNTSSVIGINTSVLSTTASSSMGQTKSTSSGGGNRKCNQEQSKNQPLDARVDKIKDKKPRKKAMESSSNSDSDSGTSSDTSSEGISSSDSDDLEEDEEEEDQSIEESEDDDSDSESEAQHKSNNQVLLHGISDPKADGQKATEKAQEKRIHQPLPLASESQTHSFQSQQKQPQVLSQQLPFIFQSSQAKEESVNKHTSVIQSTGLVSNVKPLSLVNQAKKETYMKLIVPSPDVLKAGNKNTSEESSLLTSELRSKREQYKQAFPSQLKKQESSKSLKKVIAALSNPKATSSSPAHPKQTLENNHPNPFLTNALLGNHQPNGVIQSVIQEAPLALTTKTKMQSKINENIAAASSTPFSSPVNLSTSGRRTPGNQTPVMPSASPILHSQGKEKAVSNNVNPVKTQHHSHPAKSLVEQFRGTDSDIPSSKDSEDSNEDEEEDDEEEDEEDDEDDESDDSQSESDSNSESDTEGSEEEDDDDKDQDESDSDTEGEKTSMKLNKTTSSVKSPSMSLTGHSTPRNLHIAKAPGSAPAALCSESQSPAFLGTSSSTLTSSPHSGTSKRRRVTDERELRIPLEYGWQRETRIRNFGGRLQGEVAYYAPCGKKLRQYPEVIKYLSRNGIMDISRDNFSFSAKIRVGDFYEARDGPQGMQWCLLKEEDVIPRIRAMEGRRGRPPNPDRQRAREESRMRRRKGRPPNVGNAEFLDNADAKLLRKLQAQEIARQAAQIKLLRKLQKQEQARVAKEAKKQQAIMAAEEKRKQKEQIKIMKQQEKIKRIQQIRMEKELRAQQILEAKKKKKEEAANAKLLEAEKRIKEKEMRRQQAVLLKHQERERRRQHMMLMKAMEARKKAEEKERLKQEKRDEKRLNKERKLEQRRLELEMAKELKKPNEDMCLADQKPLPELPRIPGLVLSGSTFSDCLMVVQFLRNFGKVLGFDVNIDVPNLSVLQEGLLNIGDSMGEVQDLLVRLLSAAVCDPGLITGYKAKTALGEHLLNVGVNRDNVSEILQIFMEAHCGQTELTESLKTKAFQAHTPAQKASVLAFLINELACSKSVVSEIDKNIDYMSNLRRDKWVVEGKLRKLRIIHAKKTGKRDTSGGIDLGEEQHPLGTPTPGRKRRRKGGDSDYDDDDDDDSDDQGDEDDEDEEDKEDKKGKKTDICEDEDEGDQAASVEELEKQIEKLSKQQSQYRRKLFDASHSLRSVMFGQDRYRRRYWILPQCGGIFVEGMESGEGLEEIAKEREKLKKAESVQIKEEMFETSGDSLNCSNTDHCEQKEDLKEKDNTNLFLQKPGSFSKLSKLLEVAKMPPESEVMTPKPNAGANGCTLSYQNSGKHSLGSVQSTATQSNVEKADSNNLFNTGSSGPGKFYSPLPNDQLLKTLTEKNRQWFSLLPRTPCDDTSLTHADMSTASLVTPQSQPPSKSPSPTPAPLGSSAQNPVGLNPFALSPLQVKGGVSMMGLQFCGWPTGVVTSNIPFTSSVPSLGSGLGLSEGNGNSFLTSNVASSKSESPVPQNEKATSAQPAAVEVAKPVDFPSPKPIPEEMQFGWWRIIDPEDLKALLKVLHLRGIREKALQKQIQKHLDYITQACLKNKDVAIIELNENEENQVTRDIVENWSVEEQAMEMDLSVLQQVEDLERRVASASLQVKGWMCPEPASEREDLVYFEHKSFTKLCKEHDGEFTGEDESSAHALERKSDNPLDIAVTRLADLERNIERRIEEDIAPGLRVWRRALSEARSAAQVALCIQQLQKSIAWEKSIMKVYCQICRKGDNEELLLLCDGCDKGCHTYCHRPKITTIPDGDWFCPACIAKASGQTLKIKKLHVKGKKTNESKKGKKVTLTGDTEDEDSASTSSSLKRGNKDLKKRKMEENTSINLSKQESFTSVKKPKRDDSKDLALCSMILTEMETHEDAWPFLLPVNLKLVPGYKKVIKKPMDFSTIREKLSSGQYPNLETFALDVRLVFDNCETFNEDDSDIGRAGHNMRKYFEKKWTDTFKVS
In short: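 AlphaScreen luminescence quantifies BAZ2B engagement of H3K14Ac peptide; the protein and biotinylated peptide are both at 50 nM final, buffer PBS pH 7.4 with 0.01% Tween-20, all steps at room temperature.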
CCOc1cccc(CC(=O)N2CCc3c([nH]c4ccccc34)C2c2ccc(OC)cc2)c1OCC (configuration not stated) was tested, and the Potency was “inactive”. With O=C(NC1CCN(Cc2ccccc2)CC1)c1ccc(Cn2c(=O)c3ccccc3n(Cc3cccc(F)c3)c2=O)cc1 the Potency was “inactive”. In the case of CCN(CC)c1ccc(NC(=O)CN2C(=O)c3cccnc3Oc3ccc(Cl)cc32)c(C)c1, the Potency was “inactive”. In the case of Oc1c(Br)cccc1/C=N/Nc1c(F)c(F)c(F)c(F)c1F, the Potency was “inactive”. In the case of CN(c1cccc(NC(=O)Nc2ccc(Cl)cc2)c1)S(C)(=O)=O, the Potency was “inactive”. In the case of CC(C)(C)OC(=O)N1CCC(c2c(C(=O)NCc3ccccn3)cnn2-c2ccc(F)cc2)CC1, the Potency was “inactive”. In the case of Cc1ccc(NC(=O)CSc2nc(CSc3ccc(C)cc3)cc(=O)[nH]2)cc1, the Potency was “inactive”. For O=C(NCCCc1ccccc1)c1ccc2c(c1)sc1nc(-c3ccc(F)cc3)cn12, the Potency was “inactive”. In the case of O=C(NCCc1c[nH]c2ccccc12)c1cccc(Br)c1, the Potency was “inactive”. With Cc1ccc(C(=O)NC(=S)NCCN2CCOCC2)cc1 the Potency was “inactive”. With COc1ccc(CNC(=O)C(C)n2nc(C)c3c(C)n(-c4ccccc4)nc3c2=O)c(OC)c1 (configuration not stated) the Potency was “inactive”. In the case of CCC1=C/C(=C\c2ccc3c(c2)OCO3)C(=O)S1, the Potency was 44.7 µM (active). For Cc1ccc(S(=O)(=O)N2CCN(CC(=O)N/N=C/c3cc([N+](=O)[O-])ccc3Cl)CC2)cc1, the Potency was “inactive”. O=C(CSc1nc(=O)n(Cc2cccnc2)c2c1CCC2)Nc1ccc(F)cc1F was tested, and the Potency was “inactive”. For COc1ccc(Cc2nnc(N/N=C/c3ccccc3O)[nH]c2=O)cc1OC, the Potency was 6.31 µM (active). In the case of O=C(CSc1n[nH]c(-c2ccccc2)n1)N1CCCCC1, the Potency was “inactive”. In the case of Cc1ccc(-n2nc(C)c3c(C)cc(=O)n(CC(=O)Nc4ccc(C(C)C)cc4)c32)cc1, the Potency was “inactive”. COc1ccccc1-c1noc(CSc2nnc(-c3ccccc3)n2-c2ccc(C)c(C)c2)n1 was tested, and the Potency was “inactive”. Cc1cc(OCC(=O)Nc2ncn[nH]2)c(C)c(C)c1Br was tested, and the Potency was “inactive”. COc1ccc(N2C(=O)CS(=O)(=O)C23C(=O)N(Cc2ccc(C)cc2)c2ccccc23)cc1Cl (configuration not stated) was tested, and the Potency was “inactive”. Cc1cccc(-n2ncc(C(=O)N3CCN(c4ccc(Cl)cc4)CC3)c2C2CCN(C(=O)OC(C)(C)C)CC2)c1 was tested, and the Potency was “inactive”. In the case of COC(=O)c1scc(-c2ccccc2)c1S(=O)(=O)Nc1ccccc1, the Potency was “inactive”. In the case of COc1ccc(CNC(=O)Cc2coc3ccc(C(C)C)cc23)cc1, the Potency was “inactive”. CCOc1cccc2sc(N3CCN(C(=O)C4CC4)CC3)nc12 was tested, and the Potency was “inactive”. Cc1cc(C(=O)NNC(=S)Nc2ccccc2C)cs1 was tested, and the Potency was “inactive”. In the case of C/C(=N\Nc1cccc(C(=O)O)c1)c1ccc2c(c1)Nc1ccccc1S2, the Potency was 44.7 µM (active). With Cc1nnc(SCC(=O)Nc2ccc(S(=O)(=O)Nc3ccc(Cl)nn3)cc2)s1 the Potency was 50.1 µM (active). In the case of CN1C2CCC1/C(=C\c1ccccc1Cl)C(=O)/C2=C\c1ccccc1Cl, the Potency was 39.8 µM (active). With COC(=O)[C@H]1[C@H]2C[C@H]3c4[nH]c5ccccc5c4CCN3C[C@@H]2CC[C@@H]1O the Potency was “inactive”. With O=C(Nc1nnc(C2CC(=O)N(c3ccc(Cl)cc3)C2)s1)c1ccco1 (configuration not stated) the Potency was “inactive”. In the case of CC(Nc1ccc(-c2nc(-c3ccco3)no2)cc1[N+](=O)[O-])c1ccccc1 (configuration not stated), the Potency was 79.4 µM (active). In the case of O=C(O)c1ccc(-n2cccc2)cc1O, the Potency was 56.2 µM (active). Clc1cccc(Cl)c1OCCOCCNCc1ccccc1 was tested, and the Potency was 56.2 µM (active). CCN(CC)CCNc1ncnc2c1cnn2-c1cc(Cl)ccc1C was tested, and the Potency was “inactive”. In the case of Cc1ccc(CN2CCC(CNC(=O)c3cnn(-c4ccccc4Cl)c3C3CCN(C(=O)OC(C)(C)C)CC3)CC2)cc1, the Potency was “inactive”. In the case of CNC(=O)c1cccc2nc3ccccc3nc12, the Potency was 50.1 µM (active). For COc1ccc(NC(=O)CSc2nccn2C2CCCC2)cc1OC, the Potency was “inactive”. In the case of Cc1ccccc1Nc1c(-c2ccccc2)nc2ncccn12, the Potency was “inactive”. For CN1C(=O)/C(=C/c2ccco2)SC1=Nc1cccc(C(=O)O)c1, the Potency was 50.1 µM (active). With COCC(C)NS(=O)(=O)c1ccc(N2CCCCS2(=O)=O)cc1 (configuration not stated) the Potency was “inactive”. In the case of COc1ccc(-c2nc(CN3CCN(c4ncccn4)CC3)c(C)o2)cc1C, the Potency was “inactive”. With Cc1ccc(NC(=O)CN2C(=O)CC(C)Sc3ccccc32)c(C)c1 (configuration not stated) the Potency was “inactive”. With O=C(Nc1ccc(-n2ccnc2P(=O)(O)c2ccccc2)cc1)c1ccccc1Br the Potency was 44.7 µM (active). In the case of COc1ccc(Cl)cc1NC(=O)CN(C)CC(=O)Nc1ccc2c(c1)OCO2, the Potency was “inactive”. In the case of Cn1nnnc1SCCCNCc1ccc(Cl)cc1, the Potency was “inactive”. COc1ccccc1CN1CCN(C(c2ccccc2)c2ccccc2)CC1 was tested, and the Potency was 79.4 µM (active). In the case of Cc1ccc(NS(=O)(=O)c2ccc(N/N=C/c3ccccc3OCC(=O)O)c([N+](=O)[O-])c2)c(C)c1, the Potency was 7.94 µM (active). In the case of Cc1nnc(SCC(=O)NCc2ccccc2Cl)c2nn(-c3ccccc3)c(C)c12, the Potency was “inactive”. With COc1ccc(-c2noc(CSc3nnc(-c4ccccc4)n3-c3ccc(F)cc3)n2)c(OC)c1 the Potency was “inactive”. For COc1ccccc1C(=O)NCCn1cc(SCc2ccccc2Cl)c2ccccc21, the Potency was “inactive”. For CCOC(=O)C1CCCN(C(=O)c2ccc3c(c2)sc2nc(-c4ccc(CC)cc4)cn23)C1 (configuration not stated), the Potency was “inactive”. With O=C(NCCN1C(=O)C2C3C=CC(C3)C2C1=O)Nc1ccccn1 (configuration not stated) the Potency was “inactive”. With CCOc1ccccc1NC(=O)Cn1c(=O)n(Cc2ccco2)c(=O)c2sc3ccccc3c21 the Potency was “inactive”. In the case of Clc1cccc(-n2ncc3c(NCCc4ccccc4)ncnc32)c1, the Potency was “inactive”. Cc1nc2nc(NCc3cccc(Br)c3)[nH]n2c(=O)c1Cc1ccccc1 was tested, and the Potency was “inactive”. With Cc1ccc(CCCOC(=O)C[N+]2(C)CCCC2)cc1 the Potency was 50.1 µM (active). With CN(C)CCOC1c2ccccc2-c2ccccc21 the Potency was “inactive”. CC(=O)c1c(C)n(-c2ccc(C)cc2)c2ccc(O)cc12 was tested, and the Potency was “inactive”. COc1cc(CN2CC(C)CC(C)C2)cc([N+](=O)[O-])c1O (configuration not stated) was tested, and the Potency was “inactive”. N#C/C(=C/c1ccc(N2CCOCC2)o1)C(=O)N1CCOCC1 was tested, and the Potency was “inactive”. For Cn1c(=O)c2c(SCC(=O)N3CCc4ccccc43)nc(-c3ccc(Cl)cc3)nc2n(C)c1=O, the Potency was “inactive”. N#C/C(=C\C1=C(N2CCOCC2)C(=C\c2ccccc2)/CC1)C(=O)Nc1ccccc1F was tested, and the Potency was 2 µM (active).
